Experimental data as given in the supplement of paper PMC3724861.
The full list was thinned out, with hits kept by preference. No count for the full screen is at hand.

tested on: T1, Caupolican (Caup) homeodomain DNA-binding domain; assay: PBM E-score (8-mer, recovered from the published 9-mer minima) (E-score (dimensionless, -0.5 to 0.5)); Drosophila protein; higher = stronger relative binding preference, active = 0.31 or more
T1 sequence: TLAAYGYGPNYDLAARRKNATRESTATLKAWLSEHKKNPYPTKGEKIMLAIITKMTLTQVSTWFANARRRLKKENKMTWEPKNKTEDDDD
Method: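 Protein binding microarray (PBM): in vitro transcribed/translated Caupolican (Caup) homeodomain DNA-binding domain (residues 214-303) applied at 100 nM to a universal 8-mer PBM array (Agilent AMADID 015681). The 8-mer enrichment score (E-score, range -0.5 to 0.5) was computed, and each 9-mer score is the minimum E-score of its two constituent 8-mers. The E-score is the same for a 9-mer and its reverse complement; 0.31 is the stated binding threshold.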

PBM E-score, inactive:
CAGGGGTA -0.133, ATATATTC 0.192, CCCGTGTC 0.145, CCATGTGA 0.0957, GACCTCAA 0.0301, ATAGGCCC -0.176, CGTTATAC 0.0592, AGTTCTAT 0.0299, AGTAAGTG 0.00023, CTTAACAC 0.226, CCTTAAGG -0.154, CTCGACTC -0.0783, ATGGTTGG -0.0636, AGCGGTTA -0.0759, ATAGCTTG 0.0692, GGTGAACA 0.183, CGCATGCA 0.025, AAAATTTC -0.0281, ATGCTGGG -0.069, AACAAAAA 0.141, CACACCGA 0.0554, AACAAGAG 0.243, CCTCTGCC -0.243, ATCGCACC -0.0473, ACGTTACA 0.282, CGCCTAAA -0.117, CAAGGGCC -0.135, CCTAAAAC -0.07, AAATGTAT 0.241, AGAACAGA 0.16, AAGTAGTC 0.159, AAAGGCGT -0.125, GGTCAACA 0.159, CGATTGAA 0.0347, AACTATTC 0.0523, CCCTGAGG -0.185, ACACGTCG 0.212, GCATGCGC -0.104, AGCGTGTC 0.231, CACTGCTA 0.075, AGATGCAC -0.00186, GCATGCAA 0.0861, GACCGAGA -0.103, AGATGCTG -0.00229, CTCGTCAA 0.0256, ATGTGTCA 0.297, GAATAGTC -0.00141, TCATCGCA 0.065, ACACGACC 0.215, ACAACAGT 0.205, CAGCTAGG -0.046, CGTCTGCC -0.188, AAAACCGG -0.0173, AGTGAATG 0.0689, CGCTAGAA -0.14, TCGTATAA 0.121, ATATGTAG 0.297, CGGTTCAA -0.15, AGTATCAA 0.148, AAGCATGC 0.122, CTAACAAC 0.278, GCATGAGC -0.0712, GAGTTTAC -0.00241, ATGGTATG 0.132, CGGCTTAG -0.235, ACAAGAAG 0.183, AACATCTG 0.22, AATTTTCT 0.0254, ACACCACA 0.262, CTCTGGAA -0.12, AGTACAAC 0.275, CGTCTATC 0.0194, CGAGTGAA -0.00479, GTCTTGCA 0.0651, AAAAACAT 0.296, TATTACGA 0.162, GGTCTCCA -0.147, GACCTACC -0.0746, ATCCAATC 0.102, ATGTCAGG 0.209, ATGTTCAG 0.295, ATGGTGTC 0.142, ACGTTATC 0.0197, AATGTTAC 0.277, TCACATGA 0.182, AAACATTG 0.183, TACAAAAA 0.255, CCGTACAC 0.199, ATATCGTC 0.107, AATTAAGG 0.0103, CTAGTAAA 0.211, AGATTTTA 0.0905, AGCACATC 0.0585, TGACTGAA -0.0626, GCACGTCC -0.0893, CTAACGGA -0.0298, ACAGGAGT 0.0982, GGCAAGCA -0.119, CTTTGACA 0.223, AACAAACC 0.161, GTAACAGA 0.211, ACAAGCAC 0.246, CGTGCTGA 0.0459, TAACAGCA 0.145, CTATTGGA 0.00708, CTCATCTC -0.158, CACATGTG 0.18, ATTATGTC 0.227, CATGTCCG 0.303, ACAAACCG 0.0217, CCATATTA 0.105, CAAACTGC -0.0256, ACCTGTAG 0.0685, AATATACC 0.13, ACCATCAT 0.0686, AATTACAG 0.244, CATGGCCC -0.169, AACGGGTA 0.0722, AGTAACGA 0.107, AGATATCC 0.0875, AGGTTATG 0.044, AAAGGATA 0.105, CTCATGCA 0.042

PBM E-score, active:
AACACGGT 0.351, ACTACATG 0.428, CAATGTAA 0.312, ATAACATC 0.318, AACATCAA ≥ 0.316, ACATGTAC ≥ 0.48, GCATGTCC 0.31, ATGTACGA 0.395, GATGTACC 0.366, GCTTGTCA 0.352, CAATTACA 0.334, CTTACAAC 0.333, CATGTCCA 0.384, AATACAAG 0.346, AATTAACA 0.326, GTAAACAA 0.321, ACATGTCA 0.461, TGTGTTAA 0.32, ATGTTGTA 0.431, TAATGTAA 0.315, AACATAAT ≥ 0.327, GGATGTCA 0.311, CACATGTC 0.387, GACATGTA 0.477, CTTGTAAC 0.424, TACAACAA 0.387, AACATGGG 0.351, ACATATAA 0.35, AGCGACAT 0.325, AATAACAT 0.348, ACCATGTC 0.408
